# According to ChEMBL document CHEMBL4513216, “Probing the Open Global Health Chemical Diversity Library for Multistage-Active Starting Points for Next-Generation Antimalarials” (ACS Infect Dis, 2020):
# Hit rate of the full screen: of about 68,000 compounds, about 2,700 (4%) showed an effect of 50% or more. The full list was thinned out, with strong results kept by preference.
# System: Plasmodium berghei
# Experiment: Screen against P. berghei liver stage (PbLuc), transformed with Luciferase, at 2uM
# Assay type: functional, HepG2
# Conditions: tested at 2 uM
row,Structure (SMILES),INHIBITION [%]
1,CC(C)N1CCO[C@@H]2CN(C(=O)Cc3cccs3)CC[C@@H]2C1,-7.26
2,COCCNC(=O)Cn1cc2c(n1)c(C)nn2C(C)C,-28.32
3,COc1ccc(CN2CCC3(CCCN(c4ncc(F)cn4)C3)C2)cc1 (stereo not given),-50.35
4,NC(=O)c1ccc(NC2CCOC3(CCCC3)C2)nn1 (stereo not given),-0.45
5,Cc1cnc(N2CCCC3(COCCN(c4ccc(C)nn4)C3)C2)nc1 (stereo not given),20.21
6,CN1[C@@H](C(=O)NCC2CC2)C[C@H]2CN(Cc3cccc(C#N)c3)C[C@H]21,36.99
7,Fc1ccc(-c2n[nH]cc2CNCCn2cccn2)cc1,11.01
8,CC(C)c1nnc2n1CCN(Cc1ncc(-c3ccccc3)o1)C2,-58.75
9,c1cc(CN2CCCCC2c2ccc(Nc3cnccn3)nc2)ccn1 (stereo not given),42.53
10,CCn1c(C2CCCN(Cc3ccnc4ccccc34)C2)nn(C)c1=O (stereo not given),17.48
11,CC(C)(CO)CCCNC(=O)NC1(c2cccc(F)c2)CC1,57.16
12,CCC(CNC(=O)NCc1cc[nH]n1)N1CCCC1 (stereo not given),76.6
13,CC(c1ccccc1)N(C)C(=O)CN1CCCc2cc(F)cc(F)c21 (stereo not given),27.52
14,COc1ccc(Br)cc1Cn1nc(C(N)=O)ccc1=O,-21.09
15,O=C(COCc1ccccc1)N1CCC(OCc2cccnc2)CC1,34.34
16,CS(=O)(=O)c1snnc1C1CCN(Cc2ccc3nccnc3c2)CC1,28.67
17,Cc1nc(N2CCOCC2)nc2c1CCN(C(=O)C1CCCCC1)CC2,36.99
18,Cc1ccc(C(=O)NS(=O)(=O)c2cccc3cnccc23)c(=O)[nH]1,-14.17
19,COC(=O)c1cccc2nc([C@H]3CCN(CC(C)C)C3)oc12,53.46
20,CC(C)c1noc(CS(=O)(=O)CC(=O)NCc2ccccc2)n1,66.33
21,CCn1ncc(NC(=O)c2cc(C3CC3)nc3c2c(C)nn3C)c1C,52.52
22,CC(=O)NCC(=O)N1CCCC2(CCC(=O)N(CCc3c[nH]cn3)C2)C1 (stereo not given),-53.74
23,N[C@H]1CN(C(=O)Cc2cc(F)cc(Cl)c2)C[C@@H]1C1CC1,55.39
24,CCc1ccc(CN(C)c2ccc(-c3nc(COC)no3)cn2)nc1,10.65
25,Cc1c(C(=O)N2CCN(C)[C@@H]3CS(=O)(=O)C[C@@H]32)[nH]c2ccc(F)cc12,28.95
26,CC(C)c1ccc(S(=O)(=O)Cc2nc(N)nc(N(C)C)n2)cc1,-25.72
27,CCNC(=O)CN1CCCC(c2ccc(C(=O)O)cc2)C1 (stereo not given),2.06
28,c1ccc(CN2CCc3ncnc(C4CC4)c3CC2)cc1,14.13
29,Cc1cnn(CC2CCCN2C(=O)c2ccc(-n3cccn3)nc2)c1 (stereo not given),-26.85
30,CC1=Nc2c(c(=O)[nH]n2C(C)C)C(c2ccc3c(c2)n(C)c(=O)n3C)S1 (stereo not given),53.71
